# From PubChem BioAssay (EPA / NIEHS)
# Inconclusive results are not listed. The source made the active and inactive calls. Rule for the calls: active = hit-call score of the fitted dose curve at least 0.9, where 1 is the maximum; inconclusive = response in the unintended direction; inactive = score below 0.9.
# Experiments:
# [1] = molecular target: Cellular tumor antigen p53 (Homo sapiens) (UniProt P04637); experiment: TOX21_p53_BLA_p2_ratio: Tox21 HCT-116 p53 Agonism Beta-lactamase Assay, Ratio, Phase 2 (AID 2283592)
# Chain of Cellular tumor antigen p53 (Homo sapiens) (P04637 whole entry, looked up): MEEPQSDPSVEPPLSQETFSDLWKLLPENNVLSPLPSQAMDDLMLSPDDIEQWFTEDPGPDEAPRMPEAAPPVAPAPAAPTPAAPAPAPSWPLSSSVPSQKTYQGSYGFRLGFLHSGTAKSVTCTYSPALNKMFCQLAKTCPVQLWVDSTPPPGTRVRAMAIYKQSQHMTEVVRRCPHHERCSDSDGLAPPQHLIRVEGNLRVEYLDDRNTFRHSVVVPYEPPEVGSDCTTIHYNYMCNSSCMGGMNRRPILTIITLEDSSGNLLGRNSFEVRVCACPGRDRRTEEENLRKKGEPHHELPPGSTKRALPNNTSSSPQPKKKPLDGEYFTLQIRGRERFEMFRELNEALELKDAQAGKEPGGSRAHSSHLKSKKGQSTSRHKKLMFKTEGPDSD
# Outline: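 HCT116 cells carrying a p53-responsive beta-lactamase reporter were plated, incubated 5 h at 37C, then dosed with compounds in DMSO (217-fold dilution) for 16 h. CCF4-AM substrate was added for 2 h at room temperature; the 460/530 nm emission ratio gave gain-of-signal activity relative to DMSO.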
# [2] = TOX21_p53_BLA_p3_viability: Viability Assessment in the Tox21 HCT-116 p53 Agonism Beta-lactamase Assay, Phase 3 (AID 2283593);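 note: cells exposed to compound for 16 h before reading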
# Outline: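 HCT-116 cells (4000/well) rested 5 h at 37C, then got DMSO compounds by pin tool (217-fold dilution) for 16 h at 37C, 5% CO2. After the bla read, CellTiter-Glo was added and luminescence read at 30 min, room temperature.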
# [3] = molecular target: Cellular tumor antigen p53 (Homo sapiens) (UniProt P04637); experiment: TOX21_p53_BLA_p3_ratio: Tox21 HCT-116 p53 Agonism Beta-lactamase Assay, Ratio, Phase 3 (AID 2283596)
# Outline: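 HCT116 p53-bla cells (4000/well) given compound in DMSO (217-fold dilution) after 5 h, incubated 16 h at 37C. CCF4-AM substrate 2 h at room temperature; 460/530 nm emission ratio, gain fitted against DMSO.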
# [4] = molecular target: Cellular tumor antigen p53 (Homo sapiens) (UniProt P04637); experiment: TOX21_p53_BLA_p5_ratio: Tox21 HCT-116 p53 Agonism Beta-lactamase Assay, Ratio, Phase 5 (AID 2283599)
# Outline: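 HCT-116 cells carrying a p53-inducible beta-lactamase reporter were seeded at 4000 cells/well and dosed after 5 h with compound in DMSO (217-fold dilution). After 16 h at 37C, CCF4-AM substrate was added for 2 h, and the 460/530 nm emission ratio was scored as gain-of-signal versus DMSO.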
# [5] = molecular target: Cellular tumor antigen p53 (Homo sapiens) (UniProt P04637); experiment: TOX21_p53_BLA_p4_ratio: Tox21 HCT-116 p53 Agonism Beta-lactamase Assay, Ratio, Phase 4 (AID 2283601)
# Outline: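 HCT116 cells carrying an inducible beta-lactamase reporter were plated at 4000 cells/well, rested 5 h, then exposed to compounds in DMSO (217-fold dilution) for 16 h at 37C. CCF4-AM substrate was loaded 2 h at room temperature; 460/530 nm emission ratio scored gain-of-signal versus DMSO.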
# [6] = TOX21_p53_BLA_p2_viability: Viability Assessment in the Tox21 HCT-116 p53 Agonism Beta-lactamase Assay, Phase 2 (AID 2283591);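 note: compound exposure lasted 16 h at 37 °C; actives lower the ATP signal meaning cytotoxicity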
# Outline: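 HCT-116 p53-bla cells (4000/well) rested 5 h at 37C, then received compounds in DMSO (217-fold dilution) for 16 h at 37C, 5% CO2. After the CCF4 read, CellTiter-Glo was added; ATP luminescence was read after 30 min at room temperature.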
# [7] = TOX21_p53_BLA_p5_viability: Viability Assessment in the Tox21 HCT-116 p53 Agonism Beta-lactamase Assay, Phase 5 (AID 2283600)
# Outline: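 Cells were plated at 4000/well, rested 5 h at 37C, then given compounds in DMSO (217-fold dilution) for 16 h at 37C, 5% CO2. Following the CCF4-AM beta-lactamase read, CellTiter-Glo was added and luminescence was read after 30 min at room temperature.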
# [8] = TOX21_p53_BLA_p4_viability: Viability Assessment in the Tox21 HCT-116 p53 Agonism Beta-lactamase Assay, Phase 4 (AID 2283597);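 note: hits lower the luminescence signal meaning cytotoxicity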
# Outline: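 HCT116 p53-bla cells (4000/well) rested 5 h at 37C, then received compounds in DMSO (217-fold dilution) for 16 h at 37C, 5% CO2. CellTiter-Glo was added after the CCF4-AM read, and luminescence was read after 30 min at room temperature.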
compound,measurement,setting,value
c1ccc(-c2nn[nH]n2)cc1,outcome,[1],inactive
same,outcome,[2],inactive
same,outcome,[3],inactive
same,outcome,[4],inactive
same,outcome,[5],inactive
CC1=CC(C)C(C=O)C(C)C1 (stereo not given) (tested in a mixture with another compound),outcome,[6],inactive
same,outcome,[1],inactive
same,outcome,[3],inactive
same,outcome,[7],inactive
same,outcome,[5],inactive
CCC(C)COC(=O)CC(C)C (stereo not given),outcome,[6],inactive
same,outcome,[1],inactive
same,outcome,[2],inactive
same,AC50,[8],46.1 µM (active)
same,outcome,[4],inactive
same,outcome,[5],inactive
CNC(=C[N+](=O)[O-])NCCSCc1ccc(CN(C)C)o1,outcome,[6],inactive
same,outcome,[1],inactive
same,outcome,[2],inactive
same,outcome,[8],inactive
same,outcome,[7],inactive
same,outcome,[5],inactive
CCCCOC(=O)C(C)OC(=O)CCC (stereo not given),outcome,[6],inactive
same,outcome,[1],inactive
same,outcome,[7],inactive
same,outcome,[5],inactive
CC(C)=CC(=O)O,outcome,[6],inactive
same,outcome,[2],inactive
same,outcome,[4],inactive
CCO[Si](CC)(OCC)OCC,outcome,[6],inactive
same,outcome,[1],inactive
same,outcome,[2],inactive
same,outcome,[8],inactive
same,outcome,[7],inactive
same,outcome,[5],inactive
CC(C)COC(=O)c1ccccc1,outcome,[6],inactive
same,outcome,[1],inactive
same,outcome,[2],inactive
same,outcome,[4],inactive
same,outcome,[7],inactive
same,outcome,[5],inactive
CCCCCCCCOS(=O)(=O)O,outcome,[6],inactive
same,outcome,[1],inactive
same,outcome,[2],inactive
same,outcome,[7],inactive
same,outcome,[5],inactive
CCCCCC1CCC(=O)O1 (stereo not given),outcome,[6],inactive
same,outcome,[1],inactive
same,outcome,[4],inactive
same,outcome,[5],inactive
O=C(Nc1cccc(Cl)c1)OCC#CCCl,AC50,[6],67.5 µM (active)
same,AC50,[1],19.9 µM (active)
same,AC50,[2],69.2 µM (active)
same,AC50,[4],14.1 µM (active)
same,outcome,[7],inactive
same,AC50,[5],19.6 µM (active)
CC(=O)c1cccnc1,outcome,[1],inactive
same,outcome,[3],inactive
same,outcome,[8],inactive
same,outcome,[4],inactive
same,outcome,[5],inactive
CCC(C)(C)C1CCC(=O)CC1,outcome,[6],inactive
same,outcome,[1],inactive
same,outcome,[2],inactive
same,outcome,[3],inactive
same,outcome,[4],inactive
same,outcome,[5],inactive
CCCCC1CCCCC(=O)O1 (stereo not given),outcome,[6],inactive
same,outcome,[2],inactive
same,outcome,[3],inactive
same,outcome,[8],inactive
same,outcome,[4],inactive
CCOC(=O)CCCCCCCCC(=O)OCC,outcome,[1],inactive
same,outcome,[3],inactive
same,outcome,[4],inactive
same,outcome,[7],inactive
same,outcome,[5],inactive
C=CC(C)(CCC=C(C)C)OC(=O)CC (stereo not given),outcome,[1],inactive
same,outcome,[4],inactive
same,outcome,[7],inactive
same,outcome,[5],inactive
CC1=CC(=O)[C@H]2C[C@@H]1C2(C)C,outcome,[1],inactive
same,outcome,[2],inactive
same,outcome,[4],inactive
CC(=O)OC(C)(C)C,outcome,[6],inactive
same,outcome,[1],inactive
same,outcome,[2],inactive
same,outcome,[5],inactive
C=CCS(=O)(=O)O,outcome,[1],inactive
same,outcome,[2],inactive
same,outcome,[3],inactive
same,outcome,[4],inactive
same,outcome,[7],inactive
same,outcome,[5],inactive
CCC(C)(CCCC(C)C)OC(C)=O (stereo not given),outcome,[1],inactive
same,outcome,[4],inactive
same,outcome,[7],inactive
same,outcome,[5],inactive
CN(C)CCCNCCCN(C)C,outcome,[6],inactive
same,outcome,[1],inactive
same,outcome,[2],inactive
same,outcome,[8],inactive
same,outcome,[4],inactive
same,outcome,[5],inactive
O=C(C=Cc1ccccc1)OCCCc1ccccc1,outcome,[6],inactive
same,outcome,[2],inactive
same,outcome,[4],inactive
same,outcome,[7],inactive
same,outcome,[5],inactive
CC(C)(CO)CO,outcome,[6],inactive
same,outcome,[1],inactive
same,outcome,[2],inactive
same,outcome,[8],inactive
same,outcome,[4],inactive
same,outcome,[7],inactive
same,outcome,[5],inactive
CCCCCC#CC(=O)OC,outcome,[3],inactive
same,outcome,[4],inactive
same,outcome,[5],inactive
CC(C)=CCCC(C)=CC(=O)O,outcome,[6],inactive
same,outcome,[2],inactive
same,outcome,[3],inactive
same,outcome,[8],inactive
same,outcome,[7],inactive
same,outcome,[5],inactive
CC(=O)Oc1c(C)c(C)c2c(c1C)CC[C@@](C)(CCC[C@H](C)CCC[C@H](C)CCCC(C)C)O2,outcome,[6],inactive
same,outcome,[1],inactive
same,outcome,[2],inactive
same,outcome,[8],inactive
same,outcome,[4],inactive
same,outcome,[5],inactive
O=S(=O)(O)c1cc(O)c(O)c(S(=O)(=O)O)c1,outcome,[6],inactive
same,outcome,[1],inactive
same,outcome,[2],inactive
same,outcome,[8],inactive
same,outcome,[7],inactive
same,outcome,[5],inactive
CC1=CCC(C(C)C)=CC1,outcome,[2],inactive
same,outcome,[3],inactive
same,outcome,[7],inactive
same,outcome,[5],inactive
C=CCOC(=O)/C=C\C(=O)OCC=C,outcome,[6],inactive
same,outcome,[1],inactive
same,outcome,[2],inactive
same,outcome,[3],inactive
same,outcome,[4],inactive
same,outcome,[5],inactive
N#CCCCC(C#N)CCC#N (stereo not given),outcome,[1],inactive
same,outcome,[2],inactive
same,outcome,[8],inactive
same,outcome,[4],inactive
C=COCC1CCC(COC=C)CC1 (stereo not given),outcome,[3],inactive
same,outcome,[4],inactive
same,outcome,[5],inactive
CC1=CCC(=C(C)C)CC1,outcome,[6],inactive
same,outcome,[2],inactive
same,outcome,[3],inactive
same,outcome,[4],inactive
same,outcome,[5],inactive
CCCCCCCCCCCCS,outcome,[6],inactive
same,outcome,[1],inactive
same,outcome,[2],inactive
same,outcome,[3],inactive
same,outcome,[4],inactive
same,outcome,[7],inactive
same,outcome,[5],inactive
CCCCC(CC)COC(=O)COc1ccc(Cl)cc1C (stereo not given),outcome,[1],inactive
same,outcome,[2],inactive
same,outcome,[3],inactive
same,outcome,[8],inactive
C1=COCCC1,outcome,[6],inactive
same,outcome,[1],inactive
same,outcome,[7],inactive
same,outcome,[5],inactive
CC(C)CCCC(C)(C)O,outcome,[2],inactive
same,outcome,[3],inactive
same,outcome,[4],inactive
same,outcome,[7],inactive
O=C(O)c1cc(C(=O)O)c(C(=O)O)cc1C(=O)O,outcome,[1],inactive
same,outcome,[7],inactive
C[Si]1(C)N[Si](C)(C)N[Si](C)(C)N1,outcome,[6],inactive
same,outcome,[1],inactive
same,outcome,[3],inactive
same,outcome,[4],inactive
same,outcome,[5],inactive
